According to the supplement of paper PMC10849652:
About 8,800 targets were measured; listed, in parts, are those with a hit and a random draw of the rest. About 0.5% of all pairs of compound and target were hits.

Legend:
Assay in all cases: log2 fold change, soluble protein after heating vs DMSO (PISA); higher = thermal stabilisation; K562 lysate, 10 uM; active = over 0.2 and 3.5 SD of the protein, either way, in both replicates (recomputed)
nilotinib = compound: Cc1cn(-c2cc(NC(=O)c3ccc(C)c(Nc4nccc(-c5cccnc5)n4)c3)cc(C(F)(F)F)c2)cn1 [nilotinib]
Summary of the method: (§1)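 Thermal stability, expressed as log-two fold change relative to solvent controls, is given from duplicates. Crude K562 extract in PBS pH 7.4 with 1 mM MgCl2, at 1 mg/mL protein, was treated with 10 μM compound for 30 min and heated in aliquots for 3 min across 48°C-58°C. After pooling, adjustment to 0.5% NP-40 at 4°C and centrifugation at 21,000xg for 90 min, supernatant protein was measured by TMTpro 16plex LC-MS/MS with channel sums equalised.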

[1] = compound: Cc1nc(Nc2n[nH]c3c2CN(C(=O)N[C@H](CN(C)C)c2ccccc2)C3(C)C)c2sccc2n1
Summary of the method: as §1

dasatinib = compound: Cc1nc(Nc2ncc(C(=O)Nc3c(C)cccc3Cl)s2)cc(N2CCN(CCO)CC2)n1 [dasatinib]
Summary of the method: as §1

[2] = compound: Cc1ncc(-c2ccnc(Nc3ccc(S(C)(=O)=O)cc3)n2)n1C(C)C
Summary of the method: as §1

[3] = compound: Cn1cc(-c2ccc3c(c2)CCN3C(=O)Cc2cccc(C(F)(F)F)c2)c2c(N)ncnc21
Summary of the method: as §1

quisinostat = compound: Cn1cc(CNCC2CCN(c3ncc(C(=O)NO)cn3)CC2)c2ccccc21 [quisinostat]
Summary of the method: as §1

tipifarnib = compound: Cn1cncc1[C@@](N)(c1ccc(Cl)cc1)c1ccc2c(c1)c(-c1cccc(Cl)c1)cc(=O)n2C [tipifarnib]
Summary of the method: as §1

[4] = compound: NC(=O)Nc1cc(-c2cccc(F)c2)sc1C(=O)N[C@H]1CCCNC1
Summary of the method: as §1

[5] = compound: NC(=O)c1cnc(N[C@@H]2CCCC[C@@H]2N)nc1Nc1cccc(-n2nccn2)c1
Summary of the method: as §1

[6] = compound: NC1(c2ccc(-c3nc4ccn5c(=O)[nH]nc5c4cc3-c3ccccc3)cc2)CCC1
Summary of the method: as §1

Measured: log2 fold change

CBX1 (UniProt P83916)
Sequence of UniProt P83916 (P83916 whole entry, looked up): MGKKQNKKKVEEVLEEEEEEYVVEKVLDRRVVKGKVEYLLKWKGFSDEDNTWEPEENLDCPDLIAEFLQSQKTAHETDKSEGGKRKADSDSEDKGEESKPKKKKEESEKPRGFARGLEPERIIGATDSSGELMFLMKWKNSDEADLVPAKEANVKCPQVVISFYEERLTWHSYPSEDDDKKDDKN
inactive: nilotinib 0.006 | [1] -0.003 | dasatinib 0.017 | [2] 0 | [3] -0.027 | quisinostat -0.004 | tipifarnib -0.008 | [4] -0.004 | [5] 0.062 | [6] 0.012

CHD4 isoform 2 (UniProt Q14839)
inactive: nilotinib 0.006 | [1] 0.008 | dasatinib -0.011 | [2] -0.006 | [3] 0.015 | quisinostat -0.038 | tipifarnib -0.008 | [4] 0.031 | [5] 0.01 | [6] 0.001

CHCHD1 (UniProt Q96BP2)
inactive: nilotinib -0.09 | [1] -0.023 | dasatinib 0.084 | [2] -0.043 | [3] -0.097 | quisinostat -0.174 | tipifarnib -0.03 | [4] 0 | [5] -0.023 | [6] -0.019

CCPG1 isoform 5 (UniProt Q9ULG6)
inactive: nilotinib 0.067 | [1] 0.017 | dasatinib 0.013 | [2] 0.087 | [3] 0.004 | quisinostat -0.021 | tipifarnib -0.033 | [4] 0.029 | [5] 0 | [6] -0.073

CES2 isoform 4 (UniProt O00748)
inactive: nilotinib -0.073 | [1] -0.115 | dasatinib 0.065 | [2] 0.098 | [3] -0.087 | quisinostat -0.042 | tipifarnib 0.05 | [4] -0.029 | [5] 0.033 | [6] 0.001

CHCHD7 isoform 4 (UniProt Q9BUK0)
Sequence of UniProt Q9BUK0 (Q9BUK0 whole entry, looked up): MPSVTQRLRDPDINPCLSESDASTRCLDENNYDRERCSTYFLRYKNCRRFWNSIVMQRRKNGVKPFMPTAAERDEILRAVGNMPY
inactive: nilotinib -0.147 | [1] 0.031 | dasatinib -0.044 | [2] -0.147 | [3] 0.041 | quisinostat -0.207 | tipifarnib -0.117 | [4] 0.055 | [5] -0.04

CCNB1 (UniProt P14635)
active: [2] 0.369
inactive: nilotinib -0.04 | [1] 0.037 | dasatinib -0.016 | [3] -0.021 | quisinostat 0.035 | tipifarnib -0.005 | [4] 0.005 | [5] 0.165 | [6] 0.006

CBX5 (UniProt P45973)
Sequence of UniProt P45973 (P45973 whole entry, looked up): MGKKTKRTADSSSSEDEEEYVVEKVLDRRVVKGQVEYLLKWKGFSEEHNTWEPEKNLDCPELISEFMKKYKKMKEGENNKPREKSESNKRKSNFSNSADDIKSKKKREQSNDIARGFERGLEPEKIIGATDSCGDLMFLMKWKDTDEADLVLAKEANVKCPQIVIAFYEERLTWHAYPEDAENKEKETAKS
inactive: nilotinib 0.014 | [1] 0.011 | dasatinib 0.028 | [2] 0.052 | [3] -0.017 | quisinostat -0.09 | tipifarnib -0.024 | [4] 0.014 | [5] -0.004 | [6] 0.007

CDC40 (UniProt O60508)
inactive: nilotinib -0.015 | [1] -0.026 | dasatinib -0.005 | [2] 0.039 | [3] 0.058 | quisinostat -0.138 | tipifarnib 0.046 | [4] 0.02 | [5] 0.063 | [6] 0.097

AURKA (UniProt O14965)
inactive: nilotinib -0.065 | [1] 0.209 | dasatinib 0.226 | [2] 0.174 | [3] 0.027 | quisinostat -0.117 | tipifarnib -0.088 | [4] 0.18 | [5] -0.04 | [6] -0.05

CEPT1 (UniProt Q9Y6K0)
Sequence of UniProt Q9Y6K0 (Q9Y6K0 whole entry, looked up): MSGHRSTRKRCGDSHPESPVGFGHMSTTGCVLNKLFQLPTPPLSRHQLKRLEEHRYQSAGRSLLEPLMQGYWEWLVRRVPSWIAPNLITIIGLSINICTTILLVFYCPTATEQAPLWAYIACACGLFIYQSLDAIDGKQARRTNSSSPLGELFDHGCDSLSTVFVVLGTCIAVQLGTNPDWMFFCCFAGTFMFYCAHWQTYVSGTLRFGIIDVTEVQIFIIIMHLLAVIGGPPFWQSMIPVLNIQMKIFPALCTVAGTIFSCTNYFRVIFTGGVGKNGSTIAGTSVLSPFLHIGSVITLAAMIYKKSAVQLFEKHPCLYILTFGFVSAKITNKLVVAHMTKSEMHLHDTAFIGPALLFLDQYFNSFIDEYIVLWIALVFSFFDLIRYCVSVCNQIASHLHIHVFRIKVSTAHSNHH
inactive: nilotinib -0.053 | [1] -0.015 | dasatinib -0.018 | [2] 0.028 | [3] 0.06 | quisinostat -0.021 | tipifarnib -0.068 | [4] 0.028 | [5] -0.008 | [6] -0.094

CASP7 isoform 3 (UniProt P55210)
inactive: nilotinib -0.042 | [1] 0.01 | dasatinib -0.091 | [2] 0.05 | [3] 0.226 | quisinostat -0.016 | tipifarnib 0.049 | [4] 0.022 | [5] 0.106 | [6] 0.063

CAMKK1 isoform 2 (UniProt Q8N5S9)
Sequence of UniProt Q8N5S9 (Q8N5S9 whole entry, looked up): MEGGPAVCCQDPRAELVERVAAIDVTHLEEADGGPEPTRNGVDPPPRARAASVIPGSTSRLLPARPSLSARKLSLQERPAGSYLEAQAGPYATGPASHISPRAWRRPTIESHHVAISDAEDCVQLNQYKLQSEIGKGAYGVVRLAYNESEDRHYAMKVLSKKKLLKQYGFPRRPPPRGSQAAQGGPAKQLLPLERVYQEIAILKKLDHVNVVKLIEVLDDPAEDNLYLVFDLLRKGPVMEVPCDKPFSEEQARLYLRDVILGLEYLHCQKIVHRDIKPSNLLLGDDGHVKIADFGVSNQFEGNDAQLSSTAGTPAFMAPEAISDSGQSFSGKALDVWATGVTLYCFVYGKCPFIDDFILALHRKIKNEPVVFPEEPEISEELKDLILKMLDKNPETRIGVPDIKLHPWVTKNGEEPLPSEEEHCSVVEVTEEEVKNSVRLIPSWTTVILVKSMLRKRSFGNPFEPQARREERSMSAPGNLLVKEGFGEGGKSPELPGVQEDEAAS
inactive: nilotinib -0.013 | [1] 0.144 | dasatinib 0.05 | [2] 0.064 | [3] 0.189 | quisinostat -0.072 | tipifarnib -0.064 | [4] 0.047 | [5] -0.002 | [6] 0.007

ATXN2 (UniProt Q99700)
inactive: nilotinib -0.04 | [1] 0.023 | dasatinib 0.023 | [2] -0.003 | [3] 0.047 | quisinostat -0.065 | tipifarnib 0.014 | [4] 0.045 | [5] 0.011 | [6] -0.028

CHD3 isoform 3 (UniProt Q12873)
inactive: nilotinib 0.036 | [1] -0.004 | dasatinib -0.033 | [2] -0.047 | [3] 0.032 | quisinostat 0.005 | tipifarnib 0.014 | [4] 0.029 | [5] -0.002 | [6] 0.008

CDC25C (UniProt P30307)
inactive: nilotinib 0.039 | [1] -0.037 | dasatinib 0.042 | [2] -0.048 | [3] 0.004 | quisinostat 0.056 | tipifarnib -0.004 | [4] 0.025 | [5] 0.015 | [6] 0.05

CCDC32 isoform 2 (UniProt Q9BV29)
inactive: nilotinib -0.009 | [1] 0.024 | dasatinib 0.021 | [2] 0.105 | [3] -0.001 | quisinostat -0.05 | tipifarnib 0.076 | [4] -0.028 | [5] -0.05 | [6] -0.03

C1orf131 isoform 5 (UniProt Q8NDD1)
inactive: nilotinib -0.106 | [1] -0.059 | dasatinib 0.048 | [2] -0.135 | [3] 0.034 | quisinostat -0.103 | tipifarnib 0.073 | [4] -0.025 | [5] -0.035 | [6] 0.002

CCNB2 (UniProt O95067)
Sequence of UniProt O95067 (O95067 whole entry, looked up): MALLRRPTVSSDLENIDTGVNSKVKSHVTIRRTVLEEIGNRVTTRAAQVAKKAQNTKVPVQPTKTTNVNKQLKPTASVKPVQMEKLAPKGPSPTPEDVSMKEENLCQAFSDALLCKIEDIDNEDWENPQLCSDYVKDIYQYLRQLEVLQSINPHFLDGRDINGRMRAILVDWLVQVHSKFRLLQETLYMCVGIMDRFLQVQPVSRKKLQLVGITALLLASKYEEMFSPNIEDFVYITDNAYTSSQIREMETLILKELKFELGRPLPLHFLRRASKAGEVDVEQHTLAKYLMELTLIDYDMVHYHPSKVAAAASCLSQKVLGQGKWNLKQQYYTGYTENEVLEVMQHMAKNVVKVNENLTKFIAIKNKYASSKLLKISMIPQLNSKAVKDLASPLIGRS
inactive: nilotinib -0.053 | [1] 0.081 | dasatinib -0.016 | [3] -0.046 | quisinostat -0.081 | tipifarnib -0.029 | [4] 0.012 | [5] -0.038 | [6] 0
active: [2] 0.21

BCAR1 isoform 6 (UniProt P56945)
Sequence of UniProt P56945 (P56945 whole entry, looked up): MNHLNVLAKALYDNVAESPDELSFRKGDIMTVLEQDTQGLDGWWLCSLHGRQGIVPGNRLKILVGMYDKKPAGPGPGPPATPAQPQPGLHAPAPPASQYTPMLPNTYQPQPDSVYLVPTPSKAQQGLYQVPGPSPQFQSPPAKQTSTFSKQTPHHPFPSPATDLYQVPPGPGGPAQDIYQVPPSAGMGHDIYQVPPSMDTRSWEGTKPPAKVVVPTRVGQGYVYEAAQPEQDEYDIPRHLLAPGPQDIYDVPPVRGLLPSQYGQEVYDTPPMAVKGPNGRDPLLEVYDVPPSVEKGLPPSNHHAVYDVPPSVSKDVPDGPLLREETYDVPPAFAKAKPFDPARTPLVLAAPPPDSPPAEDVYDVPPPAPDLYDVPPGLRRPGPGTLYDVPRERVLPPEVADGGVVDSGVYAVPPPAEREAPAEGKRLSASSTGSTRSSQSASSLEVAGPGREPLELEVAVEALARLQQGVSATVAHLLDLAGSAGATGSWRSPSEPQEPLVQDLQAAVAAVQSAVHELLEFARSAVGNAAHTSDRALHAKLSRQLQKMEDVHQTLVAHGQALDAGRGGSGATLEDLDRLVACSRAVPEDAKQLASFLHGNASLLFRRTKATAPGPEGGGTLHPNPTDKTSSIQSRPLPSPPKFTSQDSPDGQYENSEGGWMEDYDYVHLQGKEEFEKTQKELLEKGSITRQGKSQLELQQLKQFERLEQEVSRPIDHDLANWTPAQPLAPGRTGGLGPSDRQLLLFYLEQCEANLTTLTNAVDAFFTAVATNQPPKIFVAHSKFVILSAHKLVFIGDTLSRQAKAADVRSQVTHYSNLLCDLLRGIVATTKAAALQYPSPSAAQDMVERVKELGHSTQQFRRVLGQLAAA
inactive: nilotinib -0.021 | [1] -0.015 | dasatinib 0.001 | [2] -0.068 | [3] 0.018 | quisinostat 0.021 | tipifarnib -0.006 | [4] 0.016 | [5] -0.009 | [6] 0.008

CDC7 (UniProt O00311)
inactive: nilotinib -0.049 | [1] 0.028 | dasatinib 0.029 | [2] 0.059 | [3] 0.001 | quisinostat -0.047 | tipifarnib -0.009 | [4] 0.015 | [5] -0.022 | [6] -0.016

CBR1 (UniProt P16152)
Sequence of UniProt P16152 (P16152 whole entry, looked up): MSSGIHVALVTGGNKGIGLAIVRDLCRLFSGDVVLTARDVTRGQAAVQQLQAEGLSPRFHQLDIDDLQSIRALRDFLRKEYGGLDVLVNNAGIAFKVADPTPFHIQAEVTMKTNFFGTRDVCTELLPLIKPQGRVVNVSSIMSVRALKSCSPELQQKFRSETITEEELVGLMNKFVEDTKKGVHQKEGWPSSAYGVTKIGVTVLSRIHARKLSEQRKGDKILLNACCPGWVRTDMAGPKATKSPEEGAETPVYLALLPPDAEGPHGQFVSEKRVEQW
inactive: nilotinib 0.046 | [1] 0.046 | dasatinib 0.1 | [2] 0.076 | [3] -0.02 | quisinostat 0.113 | tipifarnib -0.001 | [4] -0.021 | [5] -0.02 | [6] 0.016

C2CD5 isoform 3 (UniProt Q86YS7)
Sequence of UniProt Q86YS7 (Q86YS7 whole entry, looked up): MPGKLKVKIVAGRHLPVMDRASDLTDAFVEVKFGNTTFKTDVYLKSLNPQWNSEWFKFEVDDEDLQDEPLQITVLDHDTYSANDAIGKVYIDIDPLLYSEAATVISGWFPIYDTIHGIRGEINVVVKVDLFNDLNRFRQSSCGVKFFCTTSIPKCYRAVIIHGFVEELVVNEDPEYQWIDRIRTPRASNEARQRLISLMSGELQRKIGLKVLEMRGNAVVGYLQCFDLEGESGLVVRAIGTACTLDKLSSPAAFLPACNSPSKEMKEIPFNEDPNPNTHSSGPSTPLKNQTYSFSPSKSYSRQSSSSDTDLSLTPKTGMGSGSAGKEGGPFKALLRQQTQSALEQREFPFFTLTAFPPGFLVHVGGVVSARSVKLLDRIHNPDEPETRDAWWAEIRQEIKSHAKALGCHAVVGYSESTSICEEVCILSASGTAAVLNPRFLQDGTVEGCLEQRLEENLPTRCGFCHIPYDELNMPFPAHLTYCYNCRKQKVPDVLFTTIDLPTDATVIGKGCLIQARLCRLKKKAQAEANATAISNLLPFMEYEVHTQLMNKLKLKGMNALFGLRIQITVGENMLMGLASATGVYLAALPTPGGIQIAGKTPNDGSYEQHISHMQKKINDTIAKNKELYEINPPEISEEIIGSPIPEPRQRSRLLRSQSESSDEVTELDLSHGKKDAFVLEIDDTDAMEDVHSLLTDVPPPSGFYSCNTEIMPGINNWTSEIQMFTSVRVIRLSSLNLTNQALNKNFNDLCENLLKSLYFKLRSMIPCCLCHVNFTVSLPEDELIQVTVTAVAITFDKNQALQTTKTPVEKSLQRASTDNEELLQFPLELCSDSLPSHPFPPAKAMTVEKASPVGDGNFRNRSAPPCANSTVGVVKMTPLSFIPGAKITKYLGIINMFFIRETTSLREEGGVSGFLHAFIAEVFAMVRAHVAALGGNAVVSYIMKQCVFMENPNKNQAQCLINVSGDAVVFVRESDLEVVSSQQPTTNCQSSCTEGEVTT
inactive: nilotinib -0.036 | [1] 0.074 | dasatinib -0.053 | [2] 0.046 | [3] 0.01 | quisinostat 0.013 | tipifarnib -0.053 | [4] 0.024 | [5] 0.01 | [6] -0.044

CDS2 (UniProt O95674)
inactive: nilotinib -0.035 | [1] -0.093 | dasatinib 0.073 | [2] 0.062 | [3] -0.005 | quisinostat -0.045 | tipifarnib 0.093 | [4] -0.01 | [5] 0 | [6] -0.152

BORCS5 (UniProt Q969J3)
inactive: nilotinib 0.064 | [1] -0.021 | dasatinib -0.025 | [2] 0.082 | [3] -0.003 | quisinostat -0.017 | tipifarnib -0.061 | [4] -0.017 | [5] -0.029 | [6] -0.009

BNIP3 (UniProt Q12983)
Sequence of UniProt Q12983 (Q12983 whole entry, looked up): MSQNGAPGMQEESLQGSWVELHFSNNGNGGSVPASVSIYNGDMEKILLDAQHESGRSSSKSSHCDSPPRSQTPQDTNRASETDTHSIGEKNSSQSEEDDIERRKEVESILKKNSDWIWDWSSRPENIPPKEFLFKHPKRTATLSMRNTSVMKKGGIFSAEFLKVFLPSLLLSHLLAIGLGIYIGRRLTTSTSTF
inactive: nilotinib 0.037 | [1] -0.077 | dasatinib 0.014 | [2] -0.002 | [3] -0.02 | quisinostat -0.219 | tipifarnib 0.05 | [4] 0.061 | [5] -0.018 | [6] -0.007

ATP11A (UniProt P98196)
inactive: nilotinib -0.046 | [1] -0.053 | dasatinib 0.018 | [2] 0.011 | [3] 0.035 | quisinostat 0.002 | tipifarnib 0.019 | [4] 0.043 | [5] -0.045 | [6] -0.012

BRAT1 (UniProt Q6PJG6)
Sequence of UniProt Q6PJG6 (Q6PJG6 whole entry, looked up): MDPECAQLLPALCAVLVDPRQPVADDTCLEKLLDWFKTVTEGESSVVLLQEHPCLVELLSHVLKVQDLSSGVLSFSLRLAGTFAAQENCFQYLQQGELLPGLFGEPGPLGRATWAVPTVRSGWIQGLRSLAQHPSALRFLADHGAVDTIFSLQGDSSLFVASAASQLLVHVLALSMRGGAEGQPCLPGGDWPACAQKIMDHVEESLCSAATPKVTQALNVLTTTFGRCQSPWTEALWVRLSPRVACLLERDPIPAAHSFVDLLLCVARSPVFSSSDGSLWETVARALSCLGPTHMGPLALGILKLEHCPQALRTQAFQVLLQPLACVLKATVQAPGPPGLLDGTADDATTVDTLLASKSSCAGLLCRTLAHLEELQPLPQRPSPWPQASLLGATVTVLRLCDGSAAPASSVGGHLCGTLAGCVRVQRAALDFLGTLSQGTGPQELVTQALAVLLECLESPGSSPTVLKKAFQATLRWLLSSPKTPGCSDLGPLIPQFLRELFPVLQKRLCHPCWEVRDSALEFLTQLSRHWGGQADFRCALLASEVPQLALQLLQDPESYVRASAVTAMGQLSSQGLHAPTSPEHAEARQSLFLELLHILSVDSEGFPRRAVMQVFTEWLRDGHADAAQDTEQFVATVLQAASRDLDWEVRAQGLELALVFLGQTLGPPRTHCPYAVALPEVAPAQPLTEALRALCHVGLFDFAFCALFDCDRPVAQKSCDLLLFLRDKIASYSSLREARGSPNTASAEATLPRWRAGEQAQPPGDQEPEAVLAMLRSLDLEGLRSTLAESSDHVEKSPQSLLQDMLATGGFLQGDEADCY
inactive: nilotinib 0.031 | [1] -0.016 | dasatinib -0.046 | [2] 0.01 | [3] 0.046 | quisinostat -0.07 | tipifarnib 0 | [4] 0.008 | [5] 0.047 | [6] -0.017

ATP6V0A2 (UniProt Q9Y487)
inactive: nilotinib 0.034 | [1] -0.008 | dasatinib -0.028 | [2] 0.027 | [3] 0.003 | quisinostat -0.065 | tipifarnib -0.033 | [4] -0.011 | [5] 0.001 | [6] -0.001

BET1 (UniProt O15155)
inactive: nilotinib 0.038 | [1] 0.052 | dasatinib -0.015 | [2] -0.011 | [3] 0 | quisinostat 0.023 | tipifarnib -0.063 | [4] -0.005 | [5] -0.057 | [6] -0.005
